Screening data (PubChem)
Sm TGR block – S. mansoni TGR enzyme inhibition. purified TGR, DTNB reduction, TNB absorbance 405 nm. 360,000 compounds, 3% hits. Potency, µM (doses to about 114 µM), for inactives: at the highest dose activity change, negative = inhibition, actives largely listed as inhibitors. AID 485364. Q962Y6; active = well fitted inhibition curve with a large enough effect; inconclusive = small, poorly fitted or top-dose-only effect; inactive = no such curve, though single readings can be large or run the other way; note: % is set by controls: 0 for no effect and ±100 for the full control effect; nearly all actives have a fitted effect of over 60% in size
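TGR 20 nM + NADPH 100 uM (dispensed conc.), cpd preinc 15 min RT; start with NADPH (500 uM addition) then DTNB (15 mM addition). Kinetic TNB absorbance, 405 nm filter. Four-parameter Hill fit across titration.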
SARS PLpro yeast – blocks SARS-CoV papain-like protease in a yeast assay; 330,000 compounds, 0.19% hits; S. cerevisiae expressing SARS-CoV PLpro, growth rescue; Potency, µM (top dose mostly 32.9 µM), without a hit: top-dose activity, positive = growth rescue, hits mostly activators; calls by dose curve; note: 0% is about no effect; nearly all actives have a fitted effect of over 55% in size
Numbers without * were called inactive; ? = inconclusive; . = no result given; [ ] = dose if it differs, or a comment. Shown are actives, neighbours in structure and some others; about 3% of the full set was active somewhere. Potency is the fitted concentration of half-maximal effect.

SMILES | Sm TGR block | SARS PLpro yeast
COC(=O)C(CC(=O)c1ccc(Br)cc1)n1cccn1 (centres undefined) | 4.47µM* | 0.4%
CCC(C)NC(=O)c1ccc2c(c1)N=C(C)c1cc(C)ccc1S2 (centres undefined) | 1.5% | .
Cc1csc(NC(=O)C2CC(=O)N(Cc3ccco3)C2)n1 (centres undefined) | 44.7µM* | 1.7%
CCN1C(=O)[C@H]2[C@@H](c3ccc(-c4ccc(F)cc4)cc3)N[C@@](C)(C(=O)OC)[C@H]2C1=O | . | -20.0%
COc1ccc(-c2nnc(SCC(=O)NC3CCCC3)nc2-c2ccc(OC)c(OC)c2)cc1OC | 6.8% | .
COc1ccccc1CNC(=O)Cc1ccc(Br)cc1 | 15.7% | 9.1%
Cn1c(=O)c2ccccc2n2c(CCl)nnc12 | 31.6µM* | -12.1%
CC1(C)CC(=O)C(N=Nc2cc(C(F)(F)F)ccc2Cl)=C(O)C1 | -0.8% | 0.6%
CC(C)C(c1nnnn1Cc1ccco1)N1CCN(C2CCCC2)CC1 (centres undefined) | 3.8% | 1.3%
COC(=O)CCC(=O)OC1(C)C(=O)C2=CN(CC(C)C)C(c3ccc(OC)cc3)=CC2=C(Br)C1=O (centres undefined) | ? | -1.9%
Cc1ccc2oc(=O)c3cc(C(=O)N4CCN(c5ccccc5)CC4)sc3c2c1 | -1.6% | .
CCCCN(C(=O)/C=C/c1ccco1)c1c(N)n(CCC)c(=O)[nH]c1=O | ? | 0.0%
CCOC(=O)CSc1nc(N)c(C#N)c(-c2ccc(OC)cc2)c1C#N | 0.0% | ?
COc1ccc(NC(=S)NC(=O)c2ccc3c(c2)OCCO3)cc1 | . | 0.2%
COc1cc(OC)cc(C(=O)Nc2cc3c(cc2N2CCOCC2)n(C)c(=O)n3C)c1 | -0.3% | .
CCSc1nc(O)c(C2OC(=O)c3c2ccc(OC)c3OC)c(=O)n1-c1ccccc1 (centres undefined) | 7.08µM* | 6.2%
COc1ccc(N2C(=O)CC(N3CCN(c4ccccc4)CC3)C2=O)cc1 (centres undefined) | -27.1% | -9.5%
CCC(C(=O)N(C)Cc1ccccc1)n1nc(C)c2sc3ccccc3c2c1=O (centres undefined) | -5.8% | .
O=C(Nc1ccc2oc(-c3cccnc3)nc2c1)c1ccc(-c2ccc(Cl)cc2)o1 | 31.6µM* | .
CCNS(=O)(=O)c1ccc(CCC(=O)NCCc2ccc(OC)cc2)cc1 | 6.2% | 0.7%
CC(C)N(CCC(=O)c1ccc2ccccc2c1)Cc1ccccc1 | 0.126µM* | .
CCOC(=O)CNC(=O)CN1C(=O)CC(c2ccco2)Sc2ccccc21 (centres undefined) | -36.0% | 0.3%
CN(Cc1ccccc1C#N)S(=O)(=O)c1cccs1 | 7.2% | -3.3%
COc1ccc(-n2c(SCC(=O)Nc3cc(C)cc(C)c3)nc3c(oc4ccccc43)c2=O)cc1 | 6.1% | .
Cc1cccc(C)c1N1C(=O)C2ON(c3ccccc3)C(c3ccncc3)C2C1=O (centres undefined) | -18.2% | -28.3%
SMILES | Sm TGR block | SARS PLpro yeast
CCC(c1nnnn1CCc1ccccc1)N(Cc1ccco1)Cc1cc2cccc(C)c2[nH]c1=O (centres undefined) | -18.7% | 0.1%
Cc1ccc2cc(CN(CCN3CCOCC3)Cc3nnnn3Cc3ccco3)c(=O)[nH]c2c1C | 35.5µM* | 11.0%
O=C(CCS(=O)(=O)c1ccc(F)cc1)Nc1nnc(-c2ccc(F)cc2)o1 | 2.4% | 0.0%
Cc1ccc(NC(=O)COCc2cc(-c3cccs3)on2)cc1Cl | 3.5% | .
N#Cc1c(NC(=O)c2ccccc2)sc2c1CCCCC2 | -3.8% | -0.9%
COc1ccc(NC(=O)/C=C/c2ccc(Br)o2)cn1 | 11.2µM* | 0.4%
Cc1nn(-c2ccccc2)c2c1N(CC(=O)N1CCN(c3cccc(Cl)c3)CC1)C(=O)CS2 | 0.5% | .
N#Cc1nccnc1S(=O)(=O)c1cccs1 | 0.1µM* | -6.1%
COc1cccc(-n2ccnc2SCC(=O)Nc2c(C)cc(C)cc2C)c1 | 0.9% | .
CC1CCN(CC(=O)c2cccc(C(F)(F)F)c2)CC1 | 35.5µM* | -2.8%
CCc1ccc(NC(=O)CN2C(=O)c3cccc4cccc2c34)cc1 | 23.4% | .
Cc1c(C(c2ccccc2)c2c(C)n(C)n(-c3ccccc3)c2=O)c(=O)n(-c2ccccc2)n1C | -15.8% | -4.9%
CCOc1ccc(NC(=O)N2CC=C(c3c[nH]c4ccccc34)CC2)cc1 | -2.7% | .
COc1cccc(-c2nc(CS(=O)CC(=O)NC3CCCC3)c(C)o2)c1 (centres undefined) | ? | 13.6%
CCCCCCNC(=O)N[C@@H](Cc1ccc(O)cc1)C(=O)NCCC[C@H]1CN2C(=NC[C@H]2C)N1CC1CCC1 | ? | 0.3%
CCOc1ccc(OCC(O)CN2CCN(S(=O)(=O)c3cccc(C(F)(F)F)c3)CC2)cc1 (centres undefined) | 6.1% | 0.2%
CC(Nc1ccc(N2CCOCC2)cc1)C(=O)N1c2ccccc2CC1C (centres undefined) | 79.4µM* | -1.4%
O=C(CN1CCCCC1)N1CCc2ccccc21 | 62.2% | 18.8%
CC1(C)C(c2ccco2)=[N+]([O-])C2(CCCCC2=O)N1O (centres undefined) | 50.1µM* | 23.5%
C=C1c2cccc(O)c2C(O)=C2C(=O)[C@]3(O)C(O)=C(C(N)=O)C(=O)[C@@H](N(C)C)[C@@H]3[C@@H](O)[C@H]12 | 35.5µM* | 0.7%
COc1ccc(CNC(=O)Cc2ccc(NC(=O)N3CCSc4ncccc43)cc2)cc1 | 0.4% | .
O=C(Nc1ccccc1C(F)(F)F)c1ncoc1-c1ccco1 | -2.3% | .
O=C1NN(c2ccccc2)C(=O)/C1=C\c1cccc(OC(=O)c2cccs2)c1 | 35.5µM* | 5.1%
O=C(N/N=C/c1ccc(N2CCOCC2)o1)c1ccccc1[N+](=O)[O-] | 8.91µM* | 21.0%
O=C(/C=C\c1ccco1)NC(=S)Nc1ccccc1O | 8.91µM* | -3.0%
SMILES | Sm TGR block | SARS PLpro yeast
Cc1ccc(C(=O)NC(=S)NCC2CCCO2)cc1Br (centres undefined) | 56.2µM* | 2.6%
CCOC(=O)Cn1nnnc1C(CC)N(Cc1cccs1)Cc1cc2cc(C)ccc2[nH]c1=O (centres undefined) | 0.0% | 5.5%
COc1ccc(N2C(=O)CC(N3CCC(O)(c4ccc(Cl)cc4)CC3)C2=O)cc1 (centres undefined) | 50.1µM* | -22.8%
COc1ccc(S(=O)(=O)NCC(c2ccc(N(C)C)cc2)N2CCc3ccccc32)cc1F (centres undefined) | -10.7% | .
CCN(CC)S(=O)(=O)c1ccc2c(c1)N(CC(=O)Nc1c(C)cccc1C)C(=O)C1CCCN21 (centres undefined) | -2.3% | .
Cc1ccc(S(=O)(=O)N/N=C/c2cc(Br)ccc2O)cc1 | 1.1% | -3.5%
O=C(CC1N=C2c3ccccc3N=C(SCc3ccc(Cl)cc3)N2C1=O)NCCc1ccccc1 (centres undefined) | 7.3% | .
O=C1c2ccccc2NC(c2cccc([N+](=O)[O-])c2)N1O (centres undefined) | -7.2% | 9.1%
CCOC(=O)/C=C/C(=O)Nc1ccc(S(=O)(=O)Nc2nccs2)cc1 | 44.7µM* | 0.2%
Cc1c(CBr)[n+](=O)c2c(n1[O-])C(Br)CCC2Br (centres undefined) | 3.98µM* | 0.3%
CCOC(=O)CN1C(=O)S/C(=C/c2ccc(O)c([N+](=O)[O-])c2)C1=O | -3.2% | -45.1%
CC(=O)Oc1ccc(OC(C)=O)c(SCCCCCN2CCOCC2)c1 | 50.1µM* | -0.2%
CCCN1C(=O)/C(=C/c2ccc(C)o2)SC1=Nc1ccc(OCC)cc1 | ? | -2.4%
Cc1ccc(CNC(=O)CCc2nnc(Cc3ccc(-c4ccccc4)cc3)o2)o1 | 25.1µM* | -0.9%
COC(=O)C1=C(c2ccc(C(C)=O)cc2)C[C@@H]2CC[C@H]1N2C(=O)NC(C)C | 35.5µM* | -13.6%
COc1ccc(C)cc1NC(=O)c1oc2ccc(S(=O)(=O)N3CCC4(CC3)OCCO4)cc2c1C | 12.2% | .
COc1ccc(NC(=O)CN(C)C(=O)c2cccc(S(=O)(=O)N3CCN(C)CC3)c2)cc1 | 89.1µM* | 0.9%
CCOC(=O)c1c(C)n(C)c2ccc(O)c(CN3CCN(C)CC3)c12 | 35.5µM* | -0.4%
COc1ccc2c(CN3CC=C(c4ccccc4)CC3)cc(=O)oc2c1 | ? | 0.3%
